We go through 34 compounds from PubChem BioAssay (NCATS).

Inconclusive results are not listed. Where a call stands in place of a potency, no number is given. Calls of active or inactive are those of the source. Calls follow the shape of the dose curve; as a rule, active = well fitted cell-killing curve with a large enough effect; inconclusive = small, poorly fitted or top-dose-only effect; inactive = flat fitted curve, though single readings scatter.
Potency is read from the fitted curve at half-maximal effect.

The assay is described as follows: qHTS of pediatric cancer cell lines to identify multiple opportunities for drug repurposing: Primary screen for U-2 OS cells (AID 1347096). Also: nearly all actives have a fitted effect of over 50% in size. The note with it: U-2 OS viability, CellTiter-Glo luminescence, 48 h; series mostly up to 46 µM. The method, boiled down:
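Cells (500-1,000/well) rested 5 h, then received compounds for 48 h; metabolically active cells were measured by CellTiter-Glo luminescence. Final concentrations spanned up to 46 µM (MIPE, 11-point) or 0.59 nM-46 µM (NPC, 8-point) in primary screens, 11-point in follow-ups.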
For `CC(C)=CCNc1ncnc2c1ncn2[C@@H]1O[C@H](CO)[C@@H](O)[C@H]1O`, the Potency is 21.1 µM (active).
For `COc1cc2c(cc1OC)CN(C(=O)[C@H](C)N[C@@H](CCc1ccccc1)C(=O)O)[C@H](C(=O)O)C2`, the Potency entry is “inactive”.
Turning to `O=C(O)[C@@H](O)[C@H](O)[C@H](O)[C@@H](O)C(=O)O`, the Potency result is “inactive”.
As to `CC(=O)OCC(=O)Nc1cc(C#N)cc(NC(=O)COC(C)=O)c1Cl`, the Potency entry is “inactive”.
Turning to `O=C(Nc1ccc(S(=O)(=O)N2CCOCC2)cc1)c1cc(Cl)ccc1NS(=O)(=O)c1ccc(Cl)s1`, the Potency result is “inactive”.
In the case of `C[C@]12CCC(=O)C=C1CC[C@@H]1[C@@H]2[C@@H](O)C[C@@]2(C)[C@H]1CC[C@]2(O)C(=O)COC(=O)CCC(=O)O` it was “inactive”; in that of `CC1(C)S[C@@H]2[C@H](NC(=O)C(c3ccccc3)S(=O)(=O)O)C(=O)N2[C@H]1C(=O)O` (some centres undefined), “inactive”; in that of `CCc1cc2cc(OC)c(OC)cc2c(Cc2ccccc2)n1`, “inactive”.
Turning to `CC(=O)Nc1ccc(S(=O)(=O)Nc2cc(C)on2)cc1`, the Potency result is “inactive”.
In the case of `CCNC(=O)NCCCOc1cccc(CN2CCCCC2)c1`, the Potency entry was “inactive”.
Regarding `OCCCc1ccccc1`, the Potency result was “inactive”.
`CN1CCC(N(Cc2cccs2)c2ccccc2)CC1`: the Potency entry was “inactive”.
On to `O=c1[nH]c2ccccc2c(=O)n1CCCl`, for which the Potency result is “inactive”.
In the case of `CCCC(=O)O[C@]1(C(=O)COC(=O)CC)CC[C@H]2[C@@H]3CCC4=CC(=O)CC[C@]4(C)[C@H]3[C@@H](O)C[C@@]21C` it was “inactive”.
In the case of `CC(C)C(=O)Nc1cccc(C(F)(F)F)c1`, the Potency entry was “inactive”.
Take `OC1(c2ccc(Cl)cc2)CCNCC1`: the Potency entry is “inactive”.
Consider `Cc1cccc(C)c1NC(=O)c1ccc(N)cc1`, for which the Potency entry was “inactive”.
Consider `CCOc1c(N2CCOCC2)cnn(C)c1=O`, for which the Potency result was “inactive”.
In the case of `O=C(OCC(COC(=O)c1cccnc1)(COC(=O)c1cccnc1)COC(=O)c1cccnc1)c1cccnc1`, the Potency result was “inactive”.
With `CC(=O)Nc1c(I)c(NC(C)=O)c(I)c(C(=O)O)c1I`, the Potency entry is “inactive”.
Consider `C=CC[N+]1([C@H]2C[C@H]3[C@@H]4CC[C@H]5C[C@H](OC(C)=O)[C@@H](N6CCCCC6)C[C@]5(C)[C@H]4CC[C@]3(C)[C@H]2OC(=O)CC)CCCCC1`, for which the Potency entry is “inactive”.
Regarding `OC1(c2ccc(Cl)c(C(F)(F)F)c2)CCN(CCCC(c2ccc(F)cc2)c2ccc(F)cc2)CC1`, the Potency is 21.1 µM (active).
With `COC(=O)/C=C(/C)N`, the Potency result was “inactive”.
Turning to `Nc1nc2ccccc2n1Cc1ccc(F)cc1`, the Potency entry was “inactive”.
Take `CCCc1ccc(OCC(=O)N2CCN(C(=O)COc3ccc(CCC)cc3OC)CC2)c(OC)c1`: the Potency result was “inactive”.
With `CCC(=O)O[C@]1(C(=O)COC)[C@@H](C)C[C@H]2[C@@H]3CCC4=CC(=O)C=C[C@]4(C)C3(F)[C@@H](O)C[C@@]21C` (some centres undefined), the Potency result is “inactive”.
Consider `CN(C)C(=O)CNC(=O)Cc1ccccc1`, for which the Potency entry is “inactive”.
As to `CCCCNc1ccc(C(=O)OCCN(CC)CC)cc1`, the Potency result is “inactive”.
In the case of `O=C1CCCc2c(O)cccc21` it was “inactive”; in that of `CC(Oc1c(Cl)cccc1Cl)C1=NCCN1` (centres undefined), “inactive”.
As to `CC(C)(C)C(O)/C=C/c1ccc2c(c1)OCO2` (centres undefined), the Potency result was “inactive”.
For `COC(=O)c1cc(S(N)(=O)=O)ccc1OC`, the Potency entry was “inactive”.
Turning to `Nc1ccc([N+](=O)[O-])c(C(F)(F)F)c1`, the Potency entry is “inactive”.
`C/C=C(/C(=C/C)c1ccc(OC(C)=O)cc1)c1ccc(OC(C)=O)cc1`: the Potency entry is “inactive”.
